# Measured values from PubChem BioAssay (NCI).
# About 79,000 compounds went through this panel and 15% of them were active in at least one assay; those are over-represented in the sample as a whole. Unmarked numbers belong to inactive results. The source made the active and inactive calls. Rule as the data show it: active = growth inhibition above about 70%; inactive = the rest.
# Legend:
# [1] = NCI Yeast Anticancer Drug Screen. Data for the rad50 strain (AID 155);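 also: 0% = growth of vehicle-only cultures of the same strain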; conditions: S. cerevisiae rad50 strain growth inhibition; at 50.0 µM; active compounds read high
# Summary of the method: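 Cells are treated with compound, grown, and their growth is then scored against vehicle-only cultures of the same repair-deficient yeast strain.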
# [2] = NCI Yeast Anticancer Drug Screen. Data for the mec2-1 strain (AID 157); conditions: S. cerevisiae mec2-1 strain, at 50.0 µM, active compounds read high
# Summary of the method: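 mec2-1 yeast strain, carrying an alteration in DNA damage repair or cell cycle control, was exposed to compounds; growth inhibition was measured relative to vehicle-treated controls.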
# [3] = NCI Yeast Anticancer Drug Screen. Data for the sgs1 mgt1 strain (AID 161);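 also: 0% = growth of cultures given vehicle only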; conditions: S. cerevisiae sgs1 mgt1 strain, at 50.0 µM, active compounds read high
# Summary of the method: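 Percent growth inhibition was derived by comparing compound-exposed mutant yeast with vehicle-exposed cultures. The strain carries alterations in DNA damage repair.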
# [4] = NCI Yeast Anticancer Drug Screen. Data for the cln2 rad14 strain (AID 165);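 also: 0% = growth equal to vehicle treated cultures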; conditions: S. cerevisiae cln2 rad14 strain, at 50.0 µM, active compounds read high
# Summary of the method: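 Yeast carrying cln2 and rad14 alterations (cell cycle control and DNA damage repair) were exposed to compounds. Growth inhibition was measured against vehicle-treated controls.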
# [5] = NCI Yeast Anticancer Drug Screen. Data for the bub3 strain (AID 167); conditions: S. cerevisiae bub3 mutant strain, at 50.0 µM, active compounds read high
# Summary of the method: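 Part of a panel of yeast mutants defective in DNA damage repair or cell cycle regulation. Each strain is grown with compound, and inhibition is calculated relative to solvent-treated cultures.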
# [6] = NCI Yeast Anticancer Drug Screen. Data for the mlh1 rad18 strain (AID 175); conditions: S. cerevisiae mlh1 rad18 strain growth inhibition; at 50.0 µM; active compounds read high
# Summary of the method: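 Growth inhibition of the yeast strain was measured after compound exposure and expressed relative to vehicle-treated controls. The strain carries defined defects in DNA damage repair.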
Compound,growth inhibition [1],growth inhibition [2],growth inhibition [3],growth inhibition [4],growth inhibition [5],growth inhibition [6]
Cc1c(Cl)cccc1NC(=O)OCCCc1ccccc1,1.5%,10.2%,15.6%,-9.45%,9.35%,10.2%
CCOC(=O)C(Cl)(NC(=O)OCc1ccccc1)C(F)(F)F (stereo not given),-21.8%,0%,7.15%,22.5%,6.7%,-56.1%
ClCC#CCCl,19.4%,-10.9%,16.9%,4.3%,-7.4%,5.1%
CCCCCCC(C)C(C#N)C(=O)OCC (stereo not given),-11.8%,-11.8%,-26.1%,-4.15%,-16.6%,-14.3%
Cc1nn(C(=O)c2ccc(Cl)cc2)c2c1C(c1ccc(O)cc1)SC(N)=N2 (stereo not given),-33%,-49.1%,-43.7%,-26.8%,-23.9%,-31.2%
CCC/C=C/C=C\C(=O)O[C@@H]1[C@@H](C)[C@]2(O)[C@@H]3C=C(C)C(=O)[C@H]3CC(COC(C)=O)=C[C@H]2[C@@H]2C(C)(C)[C@]12OC(C)=O,21.7%,-4.9%,-8.1%,11.9%,-9.65%,-26.2%
c1ccc2c(c1)[nH]c1c2ncc2[nH]c3ccccc3c21,-2.7%,2.85%,-7.35%,-60.2%,-1.8%,7.25%
O=C(NCc1ccco1)Nc1ccccc1,-5.8%,-21.2%,-11.7%,-36%,7.1%,-7.55%
O=c1[nH]cc(S)c(=O)[nH]1,15.8%,-28.4%,-15.4%,-9.35%,-9.7%,-0.35%
CCOC(=O)c1sc(SSc2nc(C)c(C(=O)OCC)s2)nc1C,-4.4%,-4.7%,2.7%,12.9%,4.75%,10.1%
O=c1oc2c3ccc4ccccc4c3n(CCN3CCCCC3)c2c2ccccc12,30.4%,53.6%,22.9%,32.5%,44.3%,77.1% (active)
CCc1cccc(C)c1NC(=O)C1=C(C)NC(C)=C(C(=O)Nc2c(C)cccc2CC)C1c1ccc([N+](=O)[O-])cc1,40.8%,34.2%,42.2%,18.4%,36.9%,46.7%
O=[N+]([O-])c1cccc(S/N=C/c2c(O)ccc3ccccc23)c1,98.5% (active),99.1% (active),99.2% (active),72.8% (active),98.5% (active),97.8% (active)
CN(C)c1ccc(/[N+]([O-])=C/C=C/C=[N+](/[O-])c2ccc(N(C)C)cc2)cc1,-1.35%,3.8%,1.55%,-28.6%,13.2%,-14.6%
CC[N+](C)(CC)CCN1C(=O)CC[C@@]2(C)C1=CC[C@@H]1[C@@H]2CC[C@@]2(C)[C@H]1CC[C@]2(C)O,6.65%,8.8%,6.45%,29.5%,9.7%,12.1%
CC(=O)N(C)Nc1ccccc1,2.45%,-10.7%,17.9%,-7.4%,19.7%,-17.6%
c1cncc(CSc2ncnc3nc[nH]c23)c1,11.8%,-24.4%,-20.1%,-21.7%,-48.4%,-10.5%
COC(=O)C(C)(C)c1ccccc1C(C)(C)C(=O)OC,-5.85%,6.05%,-1.4%,-7.95%,9.35%,3.9%
CCCCCCCCCCCCCCCCSc1ccc(Br)cc1,45%,7%,23.9%,1.8%,2.2%,21%
CC(=O)C(OCCCl)OCCCl,2.9%,-7.65%,1.6%,-1.5%,0.3%,-2.95%

Compound,growth inhibition [1],growth inhibition [2],growth inhibition [3],growth inhibition [4],growth inhibition [5],growth inhibition [6]
CCOC(=O)c1cn(C2OC(COC(=O)c3ccccc3)C(OC(=O)c3ccccc3)C2OC(=O)c2ccccc2)c(=O)nc1N (stereo not given),-1.05%,-12.2%,18%,-32%,7.45%,-7.15%
CC1OC(c2ccccc2)C(=O)N1C1(C)C(=O)N2CCOC21c1ccccc1 (stereo not given),8.4%,11.2%,2.15%,5%,-1.95%,-3.05%
Cc1ccc(NC(=O)C(=O)CC(=O)c2c(C)n([O-])c3ccccc3[n+]2=O)cc1,5.65%,6.95%,-6.5%,16.4%,-1.55%,17.4%
CCOC(=O)c1ccc(=O)n2c1[nH]c1ccccc12,9.05%,-5.65%,-15.5%,-0.45%,-2.75%,-5.45%
Cc1cccc(C)c1C1=NCCN1,3.55%,-8.95%,-8.95%,-39.2%,-16.8%,1.65%
C=C1C(=O)OC2CC3(CO3)C3C(O)C(O)CC3(C)CC12 (stereo not given),2.4%,2.45%,-14.2%,-13.6%,-42.5%,-70.7%
NC(CCCNc1nc(O)c(-c2ccccc2)c(=O)[nH]1)C(=O)O (stereo not given),-12.9%,-24.4%,-10.7%,-44%,-10.3%,-3.55%
CC(C)n1ncc2c(N)ncnc21,4.2%,-2.2%,-6.8%,-26.8%,21.4%,-3.8%
Nc1c(N=Nc2ccc(-c3ccc(N=Nc4ccc(O)c(C(=O)O)c4)cc3)cc2)cc(S(=O)(=O)O)c2ccccc12,91.5% (active),96.6% (active),94.9% (active),93.3% (active),91% (active),93.1% (active)
CCCNC(=O)Cn1c(C)cc2ccccc21,6.55%,6.25%,26.2%,22.7%,15.4%,-82.5%
O=S(=O)(O)CCCCCO,-6.45%,-18.7%,-15.7%,-46.8%,-2.85%,-9.95%
CSC1C(=O)Nc2ccc([N+](=O)[O-])cc21 (stereo not given),-11.6%,-12.7%,0.45%,-19.3%,-39.7%,-0.8%
COCc1ccccc1P(c1ccccc1COC)c1ccccc1COC,31%,18.9%,42%,16.2%,10.5%,36%
CC(=O)c1cc(C(C)=O)c(CC(=O)C(=O)Nc2cccc(C)c2C)nc1CC(=O)C(=O)Nc1cccc(C)c1C,2.9%,-6.3%,16.5%,-19.2%,-9.6%,-18.5%
COc1cc2c(C)nc3c4cc5c(cc4ccc3c2cc1OC)OCO5,-12.4%,8.2%,18.2%,-41.9%,40.2%,1%
C(=C\C(Sc1ccccc1)c1ccccc1)/NNC1=NC(c2ccccc2)C(c2ccccc2)=NN1 (stereo not given),-22.4%,-8.6%,-42.8%,-4.35%,-19.9%,-3.55%
N#Cc1ccc(CC(O)(c2ccccc2)c2ccccc2)cc1,4.6%,-1.25%,-1.3%,-12.6%,3.25%,-9.7%
C=CC1(C)CCC2C(=CCC3C2(C)CC(O)C(O)C3(C)COC2OC(C(=O)O)C(O)C(O)C2O)C1 (stereo not given) (tested in a mixture with another compound),16.1%,-3.55%,-6.9%,18.3%,4.95%,-67.3%
CC1CC12OC(=O)N(c1cc(Cl)cc(Cl)c1)C2=O (stereo not given),1.7%,8.9%,14.3%,35.1%,-2.05%,16.6%
C[n+]1c(/C=C/c2ccc3c(c2)OCO3)ccc2ccccc21,1.55%,-0.2%,22%,6%,14.1%,14.2%
